Records with an inconclusive call do not appear. Activity calls are given as the source filed them. The calls were made as follows, unless noted: active = hit-call score of the fitted dose curve at least 0.9, where 1 is the maximum; inactive = score below 0.9.
Assays:
[1] = CCTE_Mundy_HCI_Cortical_Synap_Neur_Matur_NeuriteSpotCountPerNeuriteLength: CCTE's Synaptogenesis and Neurite Maturation Assay in rat cortical cells for Neurite Spot Count per Neurite Length, Mundy Lab (AID 2284210)
How it was run: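 Rat primary cortical cultures, glia arrested with AraC at DIV 5, were dosed with media change at DIV 7 and fixed at DIV 12. Synaptophysin puncta per MAP2-labelled neurite length were quantified by high-content imaging versus DMSO.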

[2] = CCTE_Mundy_HCI_Cortical_Synap_Neur_Matur_BPCount: CCTE's Synaptogenesis and Neurite Maturation Assay in rat cortical cells for Branch Point Count, Mundy Lab (AID 2284211)
How it was run: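 Rat primary cortical cultures, AraC added DIV 5; chemicals dosed DIV 7 through DIV 12. Fixed cells stained for MAP2, synaptophysin and Hoechst; neurite branch points counted by automated high-content imaging, fitted relative to DMSO.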

[3] = CCTE_Mundy_HCI_Cortical_NOG_NeuriteCount: CCTE's Neurite Outgrowth Assay in rat cortical cells for Neurite Count, Mundy Lab (AID 2284212);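 also: cells fixed about two days after chemical exposure began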
How it was run: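 Neurite number per cell from high-content imaging of betaIII-tubulin immunostaining, with Hoechst nuclear counterstain.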

[4] = CCTE_Mundy_HCI_Cortical_NOG_NeuriteLength: CCTE's Neurite Outgrowth Assay in rat cortical cells for Neurite Length, Mundy Lab (AID 2284213);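 also: neurites imaged about 48 to 50 h after chemical exposure began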
How it was run: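 Neurite length was read by high-content imaging of βIII-tubulin-labelled neurites in rat primary cortical cultures. Activity was fitted relative to DMSO.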

[5] = CCTE_Mundy_HCI_Cortical_Synap_Neur_Matur_NeuriteSpotCountPerNeuron: CCTE's Synaptogenesis and Neurite Maturation Assay in rat cortical cells for Neurite Spot Count per Neuron Count, Mundy Lab (AID 2284215)
How it was run: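 Rat primary cortical cells received AraC at DIV 5, then chemicals with a media change at DIV 7, and were fixed at DIV 12. Synaptophysin puncta on MAP2-stained neurites per neuron were counted by high-content imaging, fitted relative to DMSO.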

[6] = CCTE_Mundy_HCI_Cortical_Synap_Neur_Matur_SynapseCount: CCTE's Synaptogenesis and Neurite Maturation Assay in rat cortical cells for Synapse Count, Mundy Lab (AID 2284218)
How it was run: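 Primary rat cortical culture; AraC DIV 5 to arrest glia; compound + media change DIV 7; terminated DIV 12. PFA/Hoechst fix, anti-MAP2 + anti-synaptophysin immunostain; HCI synapse count/neuron; DMSO = baseline.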

[7] = CCTE_Mundy_HCI_Cortical_Synap_Neur_Matur_NeuriteCount: CCTE's Synaptogenesis and Neurite Maturation Assay in rat cortical cells for Neurite Count, Mundy Lab (AID 2284222)
How it was run: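 Primary rat cortical cells were plated, treated with AraC at DIV 5, then exposed to chemicals from DIV 7 through DIV 12. After fixation and immunostaining for MAP2 and synaptophysin, imaging quantified neurites, with DMSO as the negative control.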

[8] = CCTE_Mundy_HCI_Cortical_Synap_Neur_Matur_CellBodySpotCount: CCTE's Synaptogenesis and Neurite Maturation Assay in rat cortical cells for Cell Body Spot Count, Mundy Lab (AID 2284223)
How it was run: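 Rat primary cortical cultures received AraC at DIV 5 to arrest glia, were dosed with chemical at DIV 7 with media change, and were fixed at DIV 12 (288.33 h). Synaptophysin puncta on MAP2-positive cell bodies per neuron were counted by high-content imaging versus DMSO.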

[9] = CCTE_Mundy_HCI_hNP1_Pro_ResponderAvgInten: CCTE's Proliferation Assay in human neuroprogenitor cells, Mundy Lab (AID 2284224; active = hit-call score of the fitted dose curve at least 0.9, where 1 is the maximum;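 also: human neural progenitor cells hNP1 derived from WA09 embryonic stem cells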)
How it was run: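 Human neuroprogenitors (hNP1, WA09 lineage) receive test chemical after 40 to 44 hours of attachment. A four-hour BrdU pulse begins twenty hours later, followed by fixation and high content imaging; signal is referenced to DMSO controls.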

[10] = UKN2_HCS_IMR90_cell_viability: Viability Assessment in the University of Konstanz (UKN) Leist Lab Neural Crest Cell Migration Assay in human induced IMR90 Pluripotent Stem Cells (UKN2) (AID 2284233);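 also: viability of neural crest cells differentiated from IMR90 iPSC measured by calcein-AM fluorescence imaging; cells exposed to compound for 24 h after a 24 h migration phase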
How it was run: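 iPSC-derived (IMR90) neural crest cells seeded around silicone stoppers on PLO/laminin/fibronectin; after 24 h migration in N2-S with EGF/FGF, chemical added for 24 h. Calcein-AM/Hoechst stained 30 min, high-content imaged; bidirectional fit versus DMSO.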

[11] = CCTE_Mundy_HCI_Cortical_NOG_NeuronCount: CCTE's Neurite Outgrowth Assay in rat cortical cells for Neuron Count, Mundy Lab (AID 2284236; active = hit-call score of the fitted dose curve at least 0.9, where 1 is the maximum;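 also: neurons counted by imaging betaIII-tubulin and Hoechst stained cortical cells; cells exposed to compound for about 48 hours before fixation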)
How it was run: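 Read-out: neuron number by high-content imaging of betaIII-tubulin (Alexa Fluor-488) and Hoechst-labelled rat primary cortical cells.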

[12] = CCTE_Mundy_HCI_Cortical_NOG_BPCount: CCTE's Neurite Outgrowth Assay in rat cortical cells for Branch Point Count, Mundy Lab (AID 2284237);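 also: branch points counted about two days after chemical exposure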
How it was run: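 Measured 50.33 h after dosing, this morphology endpoint uses rat primary cortical cultures labelled for betaIII-tubulin. Branch points are quantified by high-content imaging, with DMSO as negative control and baseline.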

[13] = CCTE_Mundy_HCI_hNP1_Casp3_7: CCTE's Caspase-Glo 3/7 Assay in human neuroprogenitor cells for Apoptosis, Mundy Lab (AID 2284240)
How it was run: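 Neuroepithelial-lineage stem cells from WA09 embryonic cells were treated with chemicals after 40–44 h of culture. Twenty-four hours later, caspase-3/7 activation was detected luminescently after a 30 min room-temperature reagent step, with DMSO as baseline.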

[14] = CCTE_Mundy_HCI_hNP1_CellTiter: CCTE's Cell Titer-Glo 2 Assay in human neuroprogenitor cells for Viability, Mundy Lab (AID 2284241; active = hit-call score of the fitted dose curve at least 0.9, where 1 is the maximum;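 also: a hit is a drop in ATP luminescence versus DMSO meaning reduced viability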)
How it was run: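 Measures ATP content in human neural progenitors derived from WA09 embryonic cells. Read-out at 26.5 hours after dosing, with DMSO serving as the negative control and baseline.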

[15] = CCTE_Mundy_HCI_Cortical_Synap_Neur_Matur_NeuronCount: CCTE's Synaptogenesis and Neurite Maturation Assay in rat cortical cells for Neuron Count, Mundy Lab (AID 2284242; active = hit-call score of the fitted dose curve at least 0.9, where 1 is the maximum;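 also: hits reduce neuron count versus DMSO baseline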)
How it was run: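 Neuron number was scored by automated high-content imaging of Hoechst- and MAP2-labelled rat primary cortical cells. Glial growth was arrested with AraC at DIV 5, compounds were applied from DIV 7, and cultures ended at DIV 12.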

[16] = IUF_NPC2c_oligodendrocyte_migration_120hr: Leibniz Research Institute for Environmental Medicine (IUF) 120-hour Neural Progenitor Cell Migration Assay for Oligodendrocyte Migration (NPC2c) (AID 2284297);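 also: O4-positive oligodendrocyte migration distance divided by radial glia migration distance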
How it was run: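 Human fetal cortex-derived neural progenitor spheres (0.3 mm) were plated on poly-D-lysine/laminin in N2 differentiation medium and exposed to 7 concentrations for 120 h, with half-medium renewal at day 3. Oligodendrocyte migration distance was normalized to radial glia migration, relative to DMSO.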

[17] = IUF_NPC2a_radial_glia_migration_120hr: Leibniz Research Institute for Environmental Medicine (IUF) 120-hour Neural Progenitor Cell Migration Assay for Radial Glia Migration (NPC2a) (AID 2284298)
How it was run: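 Single 0.3 mm primary human fetal-cortex (GW 16-19) NPC spheres were plated on poly-D-lysine/laminin in N2 differentiation medium and exposed from day 0 for 120 h, half-medium refreshed day 3. Migration distance came from Hoechst nuclei-density imaging, relative to DMSO.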

[18] = IUF_NPC2a_radial_glia_migration_72hr: Leibniz Research Institute for Environmental Medicine (IUF) 72-hour Neural Progenitor Cell Migration Assay for Radial Glia Migration (NPC2a) (AID 2284299)
How it was run: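 Primary hNPC spheres, fetal brain GW 16-19, on PDL/laminin; DMEM/F12 3:1 + 1% N2. Compound dosed day 0, 7 conc. + SC, half-medium refresh day 3. 72 h brightfield, migration distance core-to-front (um), 4 directions averaged.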

[19] = IUF_NPC2b_neuronal_migration_120hr: Leibniz Research Institute for Environmental Medicine (IUF) 120-hour Neural Progenitor Cell Migration Assay for Neuron Migration (NPC2b) (AID 2284300)
How it was run: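 Primary human fetal cortex neural progenitor spheres (0.3 mm) plated on poly-D-lysine/laminin in N2 differentiation medium, exposed 120 h with half-medium refresh at day 3. TUBB3-stained neuron distance from sphere core, normalized to radial glia migration, versus DMSO.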

[20] = IUF_NPC3_neuronal_differentiation_120hr: Leibniz Research Institute for Environmental Medicine (IUF) 120-hour Neuronal Differentiation Assay (NPC3) (AID 2284301)
How it was run: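 Primary human fetal neural progenitor spheres (GW 16-19, 0.3 mm) plated on poly-D-lysine/laminin in N2 medium, exposed from day 0 for 120 h with half-medium refresh at day 3. TUBB3+ cells as percent of Hoechst nuclei in migration area; DMSO baseline.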

[21] = IUF_NPC4_neurite_length_120hr: Leibniz Research Institute for Environmental Medicine (IUF) 120-hour Neuronal Morphology Assay for Neurite Length (NPC4) (AID 2284302)
How it was run: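 Human fetal cortex (GW 16-19) neural progenitor spheres, 0.3 mm, were plated on poly-D-lysine/laminin in N2 differentiation medium and exposed from day 0 for 120 h, half-feeding at day 3. Mean TUBB3+ neurite length (µm) came from skeletonized images, relative to DMSO.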

[22] = IUF_NPC5_oligodendrocyte_differentiation_120hr: Leibniz Research Institute for Environmental Medicine (IUF) 120-hour Oligodendrocyte Differentiation Assay (NPC5) (AID 2284304; active = hit-call score of the fitted dose curve at least 0.9, where 1 is the maximum;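 also: primary human fetal neural progenitor spheres plated to migrate and differentiate; share of O4-positive cells among Hoechst nuclei found by CNN image analysis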)
How it was run: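 Primary human fetal (GW 16-19) neural progenitor spheres (0.3 mm) plated on poly-D-lysine/laminin in N2 differentiation medium, exposed from day 0 for 120 h with half-medium refresh at day 3; O4-positive cells as percent of Hoechst nuclei, CNN-identified, versus DMSO.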

[23] = IUF_NPC4_neurite_area_120hr: Leibniz Research Institute for Environmental Medicine (IUF) 120-hour Neuronal Morphology Assay for Neurite Area (NPC4) (AID 2284305; active = hit-call score of the fitted dose curve at least 0.9, where 1 is the maximum)
How it was run: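 Human fetal cortex-derived neural progenitor spheres (0.3 mm, GW 16-19) plated on poly-D-lysine/laminin in N2 differentiation medium and exposed from day 0 for 120 h across 7 concentrations plus solvent control. Neurite area is mean pixel area per TUBB3-positive neuron via skeletonization, analysed relative to DMSO.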

[24] = IUF_NPC2-5_cytotoxicity_72hr: Cytotoxicity Assessment at 72 hours in the Leibniz Research Institute for Environmental Medicine (IUF) Neural Progenitor Cell Migration and Differentiation Assay for Cytotoxicity (NPC2-5) (AID 2284306; active = hit-call score of the fitted dose curve at least 0.9, where 1 is the maximum;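 also: LDH release into supernatant measured by resorufin fluorescence marking membrane damage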)
How it was run: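 Human fetal (GW 16-19) neural progenitor spheres, 0.3 mm, plated on poly-D-lysine/laminin in N2 differentiation medium and exposed from day 0 to 7 concentrations plus solvent control (DMSO ≤0.1%). LDH-dependent resazurin-to-resorufin fluorescence in supernatant at 72 h.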

[25] = IUF_NPC2-5_cytotoxicity_120hr: Cytotoxicity Assessment at 120 hours in the Leibniz Research Institute for Environmental Medicine (IUF) Neural Progenitor Cell Migration and Differentiation Assay (NPC2-5) (AID 2284307; active = hit-call score of the fitted dose curve at least 0.9, where 1 is the maximum;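 also: LDH released into supernatant as membrane damage marker via resorufin fluorescence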)
How it was run: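 Human fetal neural progenitor spheres (0.3 mm, GW 16-19 cortex) were plated on poly-D-lysine/laminin in N2 differentiation medium and exposed for 120 h, with half-medium refresh at day 3. LDH release into supernatant was read by resorufin fluorescence.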

[26] = IUF_NPC2-5_cell_number_120hr: Cell Number Assessment at 120 hours in the Leibniz Research Institute for Environmental Medicine (IUF) Neural Progenitor Cell Migration and Differentiation Assay (NPC2-5) (AID 2284308);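 also: count of Hoechst-stained nuclei in migration zone around plated human neural progenitor spheres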
How it was run: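 Primary human fetal neural progenitor spheres (GW 16-19, 0.3 mm) plated on poly-D-lysine/laminin in N2 differentiation medium, exposed from day 0 for 120 h with half-medium refresh at day 3; Hoechst-positive nuclei counted in migration area versus DMSO control.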

[27] = IUF_NPC2-5_viability_120hr: Viability Assessment at 120 hours in the Leibniz Research Institute for Environmental Medicine (IUF) Neural Progenitor Cell Migration and Differentiation Assay (NPC2-5) (AID 2284312)
How it was run: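 Human fetal (GW 16-19) neural progenitor spheres of 0.3 mm were plated on poly-D-lysine/laminin in N2 differentiation medium and exposed from day 0 for 120 h, with half-medium refresh at day 3. Viability was read as alamar blue resazurin-to-resorufin fluorescence against DMSO.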

[28] = IUF_NPC1_cytotoxicity_72hr: Cytotoxicity Assessment at 72 hours in the Leibniz Research Institute for Environmental Medicine (IUF) Neural Progenitor Cell Proliferation Assay (NPC1) (AID 2284332; active = hit-call score of the fitted dose curve at least 0.9, where 1 is the maximum;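 also: rising LDH signal means more cytotoxicity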)
How it was run: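 Spheres of primary human neural progenitors are plated one per well on day 0 in growth-factor medium and dosed at once. After three days at 37C, supernatant LDH is measured fluorimetrically via resazurin reduction.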

[29] = CCTE_Mundy_HCI_iCellGluta_NOG_NeuronCount: CCTE's Neurite Outgrowth Assay in iCellGluta cells for Neuron Count, Mundy Lab (AID 2284340; active = hit-call score of the fitted dose curve at least 0.9, where 1 is the maximum;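 also: cells fixed about 48 h after compound addition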)
How it was run: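 Neuron count read by automated high-content imaging of Hoechst 33342 and betaIII-tubulin/Alexa Fluor-488 labelling in human iPSC glutamatergic neurons. Activity fitted relative to DMSO.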

[30] = CCTE_Mundy_HCI_iCellGluta_NOG_NeuriteCount: CCTE's Neurite Outgrowth Assay in iCellGluta cells for Neurite Count, Mundy Lab (AID 2284342; active = hit-call score of the fitted dose curve at least 0.9, where 1 is the maximum;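 also: chemical exposure about 48 hours starting 2 hours after plating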)

Measured: AC50

Cc1c(O)cccc1C(=O)N[C@@H](CSc1ccccc1)[C@H](O)CN1C[C@H]2CCCC[C@H]2C[C@H]1C(=O)NC(C)(C)C
inactive: [10] | [28]
active: [1] 6.39 µM | [2] 4.72 µM | [3] 33.8 µM | [4] 28.9 µM | [5] 2.49 µM | [6] 3.11 µM | [7] 5.46 µM | [8] 6.41 µM | [9] 13.8 µM | [11] 25 µM | [12] 15.4 µM | [13] 18.7 µM | [14] 11.1 µM | [15] 4.18 µM | [16] 12.7 µM | [17] 8.08 µM | [18] 13.4 µM | [19] 19.9 µM | [20] 7.87 µM | [21] 7.21 µM | [22] 0.596 µM | [23] 8.75 µM | [24] 14.5 µM | [25] 9.82 µM | [26] 8.12 µM | [27] 7.38 µM | [29] 39.4 µM | [30] 37.4 µM
